Where a name gives a salt, the structure may show the parent alone. ± gives the standard deviation of the averaged measurements. Whole data set: some 2,600 compounds, median “MBP+ mature oligodendrocyte number relative to DMSO vehicle control” near -0.34, cut for the highest 2% near 13. Shown is part of a subset that was picked to be rich in the highest values.
The compounds below were run on jimpy (Plp1 jimpy) mouse iPSC-derived oligodendrocyte progenitor cells (assay: MBP+ mature oligodendrocyte number relative to DMSO vehicle control (SDs above negative control mean); higher = more surviving jimpy oligodendrocytes (rescue)). Details: 10 µM; 3 days.
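Note: 10 µM single dose with 3-day oligodendrocyte differentiation.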

| Compound | MBP+ mature oligodendrocyte number |
| --- | --- |
| CC(C)CCN1c2nc(Nc3cc(F)c(O)c(F)c3)ncc2N(C)C(=O)C1C (stereo not given) | < -6.01 |
| O=C(O)CP(=O)(O)O [Phosphonoacetic acid] | -0.64 |
| O=C(O)c1cc(=O)c2c(Cl)cc(Cl)cc2[nH]1 [5,7-Dichlorokynurenic acid] | -0.544 |
| COC(=O)C1=CO[C@@H](O)[C@@H]2C(CO)=CC[C@H]12 [Genipin] | 3.27 ± 0.9 |
| C=CC(=O)Nc1cccc(Nc2nc(Nc3ccc(Oc4ccnc(C(=O)NC)c4)cc3)ncc2F)c1 | -6.27 |
| CN1CCN(C(=O)c2cc3cc(Cl)ccc3[nH]2)CC1 | 1.14 |
| N[C@@H](CC(=O)N1CCn2c(nnc2C(F)(F)F)C1)Cc1cc(F)c(F)cc1F [Sitagliptin phosphate monohydrate] | 0.184 |
| NCCOc1cc(C(=O)Nc2cc(OCCN)c3ccccc3n2)nc(C(=O)Nc2cc(OCCN)c3ccccc3n2)c1 [Pyridostatin trifluoroacetate salt] | -3.78 |
| COc1ccccc1CN[C@H]1CCCN[C@H]1c1ccccc1 | -0.711 |
| CSc1c(C)c(SC)n2ccncc12 [Oltipraz metabolite M2] | -2.35 |
| CC(C)NC[C@H](O)COc1ccc(CCOCC2CC2)cc1 [Levobetaxolol HCl] | 9.7 |
| CN(C)C(=O)Nc1cccc(-c2ccc(N(C)C)cc2)c1 [Atglistatin] | 6.21 |
| COc1cc2c[n+](C)c3c4cc5c(cc4ccc3c2cc1OC)OCO5 [Nitidine chloride] | < -4.47 |
| N#CC1(c2ccc(NC(=O)c3cccnc3NCc3ccncc3)cc2)CCCC1 [Apatinib] | 2.86 |
| CN(C/C=C/C#CC(C)(C)C)Cc1cccc2ccccc12 [Terbinafine HCl] | 4.54 |
| CN(Cc1ccc(C(C)(C)C)cc1)Cc1cccc2ccccc12 [Butenafine HCl] | 21.1 |
| COc1ccc(CNCc2cccc3ccccc23)cc1 | -1.56 |
| CN(C/C=C/C#CC(C)(C)C)Cc1cccc2ccccc12 [Terbinafine] | 1.87 |
| CCC(=O)O[C@]1(C(=O)CCl)[C@@H](C)C[C@H]2[C@@H]3CCC4=CC(=O)C=C[C@]4(C)[C@@]3(F)[C@@H](O)C[C@@]21C [Clobetasol propionate] | 12.8 |
| CCC(=O)O[C@]1(C(=O)CCl)[C@@H](C)C[C@H]2[C@@H]3C[C@H](F)C4=CC(=O)C=C[C@]4(C)[C@@]3(F)[C@@H](O)C[C@@]21C [Halobetasol Propionate] | 21.4 |
| CCC(=O)OCC(=O)[C@@]1(OC(=O)CC)[C@@H](C)C[C@H]2[C@@H]3CCC4=CC(=O)C=C[C@]4(C)[C@@]3(Cl)[C@@H](O)C[C@@]21C [Beclomethasone dipropionate] | 7.8 |
| CCC(=O)O[C@]1(C(=O)SCF)[C@H](C)C[C@H]2[C@@H]3C[C@H](F)C4=CC(=O)C=C[C@]4(C)[C@@]3(F)[C@@H](O)C[C@@]21C [Fluticasone propionate] | 8.9 |

| Compound | MBP+ mature oligodendrocyte number |
| --- | --- |
| C[C@@H]1C[C@H]2[C@@H]3C[C@H](F)C4=CC(=O)C=C[C@]4(C)[C@@]3(F)[C@@H](O)C[C@]2(C)[C@@]1(O)C(=O)CO [Flumethasone] | 8.94 |
| C[C@H]1C[C@H]2[C@@H]3CCC4=CC(=O)C=C[C@]4(C)[C@@]3(F)[C@@H](O)C[C@]2(C)[C@@]1(O)C(=O)CO [Betamethasone] | 6.53 ± 6.4 |
| CO[C@H]1C(=O)[C@]2(C)[C@@H](OC)C[C@H]3OC[C@@]3(OC(C)=O)[C@H]2[C@H](OC(=O)c2ccccc2)[C@]2(O)C[C@H](OC(=O)[C@H](O)[C@@H](NC(=O)OC(C)(C)C)c3ccccc3)C(C)=C1C2(C)C [Cabazitaxel] | -3.71 |
| C=CCN1CCc2c(cc(O)c(O)c2Br)[C@@H](c2ccccc2)C1 [R(+)-6-Bromo-APB hydrobromide] | -2.95 |
| Cc1ccc(C(=O)NCCCCCC(=O)Nc2ccccc2N)cc1 | -5.76 |
| NC(N)=NCc1cccc(I)c1 [m-Iodobenzylguanidine hemisulfate] | 16.6 |
| CCN(CC)CCn1c(=O)c(Cc2ccc(OC)cc2)nc2ccccc21 [Caroverine hydrochloride] | -0.211 |
| Cc1ccc(S(=O)(=O)OCC(=O)Nc2ccc(C(=O)O)c(O)c2)cc1 | 2.29 |
| CC[n+]1c(/C=C/C=C2/N(C)c3ccccc3C2(C)C)sc2ccccc21 | < -4.47 |
| Cc1cc(C(=O)NOCCO)c(Nc2ccc(I)cc2F)n(C)c1=O | -0.892 |
| NCCNS(=O)(=O)c1cccc2c(Cl)cccc12 [A3 hydrochloride] | -2.82 |
| Cn1c(N2CCCCS2(=O)=O)nc(C(=O)NCc2ccc(F)cc2)c(O)c1=O | < -6.7 |
| Cc1nnc(C(=O)NC(C)(C)c2nc(C(=O)NCc3ccc(F)cc3)c(O)c(=O)n2C)o1 [Raltegravir (MK-0518)] | 55.9 |
| O=C(Nc1cccc(C(F)(F)F)c1)Nc1cc(S(=O)(=O)NC2CC2)ccc1-c1ccsc1 | 18.2 |
| O=C(O)c1ccccc1Nc1cccc(C(F)(F)F)c1 [Flufenamic acid] | 1.25 |
| COc1cc(OC)cc(-c2cc3cnc(N)nc3nc2NC(=O)NC(C)(C)C)c1 | -2.43 |
| CC[C@H](NC(=O)c1c(C)c(-c2ccccc2)nc2ccccc12)c1ccccc1 | -1.61 |
| O=C1NC(=O)/C(=C\c2ccc3nccnc3c2)S1 | -0.833 |
| Clc1ccccc1C(c1ccccc1)(c1ccccc1)n1ccnc1 [Clotrimazole] | 15.7 ± 1.2 |
| FC(F)(F)c1ccccc1-n1ccnc1 [1-[2-(Trifluoromethyl)phenyl]imidazole] | -0.176 |
| O=C(NCCO)c1cccc(-c2cc(Nc3ccc(OC(F)(F)F)cc3)ncn2)c1 | -0.394 |
| CC(=O)[C@H]1CC[C@H]2[C@@H]3CC=C4C[C@@H](OS(=O)(=O)O)CC[C@]4(C)[C@H]3CC[C@]12C [Pregnenolone sulfate sodium] | 0.467 |

| Compound | MBP+ mature oligodendrocyte number |
| --- | --- |
| O=C1NC(=O)C(=Cc2ccc(-c3ccc(F)cc3)o2)S1 (stereo in doubt) | 0.66 |
| Clc1ccc(C(c2ccc(Cl)cc2)[n+]2ccn(CC(OCc3ccc(Cl)cc3Cl)c3ccc(Cl)cc3Cl)c2)cc1 (stereo not given) [Calmidazolium chloride] | < -3.34 |
| CC(C)OC(=O)C(C(=O)OC(C)C)=C1SC=CS1 [Malotilate] | 19 |
| CCN(C(=O)c1c(O)c2c(Cl)cccc2n(C)c1=O)c1ccccc1 [Laquinimod] | 1.45 |
| O=C(O)[C@H](CC(=O)N1C[C@H]2CCCC[C@H]2C1)Cc1ccccc1 [Mitiglinide calcium] | -1.54 |
| COc1ccccc1N1CCN(CCN(C(=O)c2ccc(F)cc2)c2ccccn2)CC1 [p-MPPF dihydrochloride] | 6.54 |
| CNCc1ccc(C)c(NC(=O)c2ccc(Nc3nc(-c4ccccc4)c4ccccc4n3)cc2)c1 | < -6.35 |
| Cc1ccc(NC(=O)c2cccc(N(C)C)c2)cc1NC(=O)c1ccc(O)cc1 | 14.6 |
| Cc1ccc(C(=O)Nc2ccc(S(=O)(=O)O)c3cc(S(=O)(=O)O)cc(S(=O)(=O)O)c23)cc1NC(=O)c1cccc(NC(=O)Nc2cccc(C(=O)Nc3cc(C(=O)Nc4ccc(S(=O)(=O)O)c5cc(S(=O)(=O)O)cc(S(=O)(=O)O)c45)ccc3C)c2)c1 [Suramin sodium salt] | -1.35 |
| C[C@]12CC[C@@H]3c4ccc(O)cc4CC[C@H]3[C@@H]1CC[C@@H]2O [Estradiol] | 5.47 |
| C[C@]12CC[C@@H]3c4ccc(O)cc4CC[C@H]3[C@@H]1CC[C@@H]2O [beta-Estradiol] | 3.17 |
| C[C@]12CC[C@@H]3c4ccc(O)cc4CC[C@H]3[C@@H]1CCC2=O [Estrone] | 21.6 ± 26 |
| C[C@]12CC[C@@H]3c4ccc(O)cc4CC[C@H]3[C@@H]1C[C@@H](O)[C@@H]2O [Estriol] | -0.78 |
| Nc1nc2ccc(Cl)cc2n2c(-c3ccccc3)nnc12 | 0.304 |
| Oc1c2ccccc2c2c3c(cccc13)N=N2 | -2.59 ± 1.1 |
| CCCCCCCCCCCCCCCC(=O)OC[C@H](O)[C@H]1OC(=O)C(O)=C1O [L-Ascorbyl 6-palmitate] | -1.84 |
| N[C@@H](Cc1cc(I)c(Oc2cc(I)c(O)c(I)c2)c(I)c1)C(=O)O [L-Thyroxine] | -1.06 |
| c1ccc(-c2ccc(C(c3ccccc3)n3ccnc3)cc2)cc1 (stereo not given) [Bifonazole] | 52.3 |
| N#Cc1ccc(C(c2ccc(C#N)cc2)n2cncn2)cc1 [Letrozole] | 3.69 |
| CC(N)(Cc1ccc(O)cc1)C(=O)O (racemic) [DL-alpha-Methyl-p-tyrosine] | 1.37 |
| O=C(/C=C/c1ccc(O)cc1)CC(=O)/C=C/c1ccc(O)cc1 [Bisdemethoxycurcumin] | 0.659 |

Reference: the supplement of paper PMC6135742
